Data taken from PubChem BioAssay (NCI).
About 79,000 compounds went through this panel and 15% of them were active in at least one assay; those are over-represented in the sample as a whole. Cut-off read from the data, not from the text of the source: active = growth inhibition above about 70%; inactive = the rest.

What was measured:
[1] = NCI Yeast Anticancer Drug Screen. Data for the rad50 strain (AID 155);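 note: 0% = growth of vehicle-only cultures of the same strain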; settings: S. cerevisiae rad50 strain growth inhibition; at 50.0 µM; active compounds read high
Outline: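 Inhibition values express reduced yeast growth in compound-treated cultures relative to vehicle-treated controls.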

[2] = NCI Yeast Anticancer Drug Screen. Data for the mec2-1 strain (AID 157); settings: S. cerevisiae mec2-1 strain, at 50.0 µM, active compounds read high
Outline: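 Readout is yeast growth inhibition, normalised to vehicle-treated controls, in the mec2-1 strain exposed to compound.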

[3] = NCI Yeast Anticancer Drug Screen. Data for the sgs1 mgt1 strain (AID 161);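 note: 0% = growth of cultures given vehicle only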; settings: S. cerevisiae sgs1 mgt1 strain, at 50.0 µM, active compounds read high
Outline: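 Growth of a repair-deficient yeast mutant was monitored after compound treatment and expressed as inhibition relative to vehicle-treated cultures.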

[4] = NCI Yeast Anticancer Drug Screen. Data for the cln2 rad14 strain (AID 165);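 note: 0% = growth equal to vehicle treated cultures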; settings: S. cerevisiae cln2 rad14 strain, at 50.0 µM, active compounds read high
Outline: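 Relative to vehicle controls, growth inhibition of compound-treated cln2 rad14 yeast was recorded.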

[5] = NCI Yeast Anticancer Drug Screen. Data for the bub3 strain (AID 167); settings: S. cerevisiae bub3 mutant strain, at 50.0 µM, active compounds read high
Outline: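 Steps: expose the mutant yeast strain to compound; grow alongside vehicle-treated cultures; measure growth; express inhibition against the vehicle cultures.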

[6] = NCI Yeast Anticancer Drug Screen. Data for the mlh1 rad18 strain (AID 175); settings: S. cerevisiae mlh1 rad18 strain growth inhibition; at 50.0 µM; active compounds read high
Outline: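 Test agents were incubated with a yeast strain of defined genotype (DNA damage repair defect). Inhibition of growth was derived by comparison with vehicle-exposed cultures.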

Measured: growth inhibition

Brc1ccccc1C(Nc1nncs1)Nc1nncs1
inactive: [1] 6.6% | [2] -4.35% | [3] -10.7% | [4] -3.1% | [5] -0.25% | [6] 8.35%

Nc1ncnc2nc(N=Nc3ccc(S(=O)(=O)O)cc3)[nH]c12
inactive: [1] 4.25% | [2] -21.1% | [3] -1.2% | [4] -23.4% | [5] -6.35% | [6] -6.75%

CCOC(=O)C1=C(c2ccccc2)N=c2ccccc2=S1C (stereo not drawn)
inactive: [1] 7.25% | [2] -2.3% | [3] 18.1% | [4] -3.35% | [5] 5.1% | [6] 20.4%

O=C(O)COc1c(Cl)cc(Cl)cc1Cl
inactive: [1] -34.7% | [2] -37% | [3] -29.6% | [4] -15.4% | [5] -39.9% | [6] -31.6%

CN(NC(=O)c1ccco1)C1=NCCCCN1
inactive: [1] -11.8% | [2] -10.6% | [3] -15.3% | [4] -16.6% | [5] -10.2% | [6] 0.3%

Cc1cccc(CNc2ccc(S(=O)(=O)c3ccc(NCc4cccc(C)n4)cc3)cc2)n1
inactive: [1] 4.7% | [2] 4.35% | [3] 9.75% | [4] -8.95% | [5] -5.95% | [6] 15.4%

Cc1nc(N)c(N2CCN(CN)CC2)c(=O)[nH]1
inactive: [1] -35.2% | [2] 7.1% | [3] -5.85% | [4] 21.6% | [5] 25.9% | [6] -38%

O=C(O)C1=C(c2ccccc2)C=C(c2ccccc2)C1
inactive: [1] 0% | [2] 0.2% | [3] 12.8% | [4] -33% | [5] 48% | [6] 28.9%

Nc1cc(CO)cc(Nc2c3ccccc3nc3ccccc23)c1
inactive: [1] 26.8% | [2] 7.35% | [3] -30.8% | [4] -6.95% | [5] 0.65% | [6] 48.5%

CN1C(=O)C(=C2CCCCC2)SC1=S
inactive: [1] 0.55% | [2] 7.8% | [3] -11.6% | [4] -4.3% | [5] 2.8% | [6] 2.15%

COC(=O)C(=[N+]=[N-])C(=O)c1ccccc1[N+](=O)[O-]
inactive: [1] 30.5% | [2] 27.4% | [3] 15.8% | [4] 18.5% | [5] 6.9% | [6] 14.5%

CCC(Cc1ccccc1)OC(=O)c1ccccc1C(=O)O (stereo not drawn)
inactive: [1] -16.2% | [2] -10.8% | [3] 8% | [4] -43.3% | [5] -6.85% | [6] 1.9%

O=P(O)(OCCOc1ccccc1)OCCOc1ccccc1
inactive: [1] 6.25% | [2] 10.5% | [3] 8.25% | [4] -24.6% | [5] -11.6% | [6] -12.8%

Nc1[nH]c(=O)nc2snnc12
inactive: [1] 2.35% | [2] -2.3% | [3] 14.9% | [4] 16.3% | [5] 6.1% | [6] -57.9%

CCCCC1(C=O)NC(=O)N(C)C1=O (stereo not drawn)
inactive: [1] 5% | [2] 2.35% | [3] -10.8% | [4] 5.6% | [5] 7.2% | [6] -9.35%

Cc1ccc(S(=O)(=O)NN=C2C(C)CC(C(C)(C)C)CC2C)cc1 (stereo not drawn)
inactive: [1] -24.8% | [2] 26% | [3] -41.9% | [4] 8.9% | [5] 44.6% | [6] -6%

CSc1nc(-c2ccc(Cl)cc2)c(C#N)c(=O)n1C1OC(COC(C)=O)C(OC(C)=O)C(OC(C)=O)C1OC(C)=O (stereo not drawn)
inactive: [1] -0.55% | [2] -5.75% | [3] 16.6% | [4] 21.2% | [5] -36% | [6] 23.2%

Cc1nc(N)[nH]c(=O)c1CCCNC(=O)c1cccc([N+](=O)[O-])c1
inactive: [1] -1.55% | [2] 2.65% | [3] 11.4% | [4] -4.7% | [5] 30.5% | [6] 18.6%

COc1ccc2c(ccc3nc(C)[nH]c(=O)c32)c1
inactive: [1] 5.3% | [2] -5.35% | [3] 2.95% | [4] -30.2% | [5] -10.6% | [6] -6.3%

CN(C)c1cc(-c2ccccc2)oc(=O)c1Cl
inactive: [1] 11.6% | [2] -19.8% | [3] -24.2% | [4] -22.2% | [5] -16.2% | [6] -9.15%

O=C(CCCCC(=O)NC1c2ccccc2Oc2ccccc21)NC1c2ccccc2Oc2ccccc21
inactive: [1] 35.2% | [2] 12.1% | [3] 31% | [4] 32% | [5] 9.25% | [6] 31.4%

Cc1ccc(S(=O)(=O)CNC(=O)C(O)(O)C(F)(F)F)cc1
inactive: [1] -24.9% | [2] -2.5% | [3] -9.45% | [4] 27.8% | [5] -1.9% | [6] -12.4%

O=C1C2C3CCC(C3)C2C(=O)C2C3CCC(C3)C12 (stereo not drawn)
inactive: [1] -1.6% | [2] -12.7% | [3] -9.95% | [4] -8.45% | [5] 8.75% | [6] 6.65%

CC(=O)OCC1OC(n2c3c(cc(C#N)c2=S)CCCCCC3)C(OC(C)=O)C(OC(C)=O)C1OC(C)=O (stereo not drawn)
inactive: [1] 22.2% | [2] 4.45% | [3] 12.1% | [4] -12.8% | [5] -4% | [6] 33.4%

NC(=O)c1ccc2c(c1)-c1nc-2nc2[n-]c(nc3nc(nc4[n-]c(n1)c1ccc(C(N)=O)cc41)-c1ccc(C(N)=O)cc1-3)c1ccc(C(N)=O)cc21.[Co+2]
inactive: [1] -7.55% | [2] 4.65% | [3] 1.8% | [4] 29.2% | [5] 35% | [6] 4.35%

Clc1ccccc1C1N2CCCCC2[C@@H]2c3[nH]c4ccccc4c3CCN12 (stereo partly drawn)
inactive: [1] -14.8% | [2] -1.35% | [3] 9.25% | [4] 9.25% | [5] 12.6% | [6] 2.4%

COc1cc2c(cc1OC)C(=O)/C(=C/c1ccccc1)CC2
inactive: [1] 6.95% | [2] -6.45% | [3] 12.2% | [4] 11.8% | [5] 37% | [6] 28.6%

Cc1cc(C)nc(NS(=O)(=O)c2ccc(NC(=O)c3cccc4c(Nc5ccc(S(=O)(=O)N=C(N)N)cc5)c5ccc(Cl)cc5nc34)cc2)n1
inactive: [1] 16.4% | [2] 23.3% | [3] 27.2% | [4] 24.4% | [5] 13% | [6] 32.8%

CCCCCCCCCCCl
inactive: [1] 13.2% | [2] 5.85% | [3] 28.5% | [4] 21.8% | [5] 17.6% | [6] 25%

O=C(Nc1nc2ncn(CCNCCn3cnc4nc(NC(=O)c5ccccc5)[nH]c(=O)c43)c2c(=O)[nH]1)c1ccccc1
inactive: [1] -10.2% | [2] 14.1% | [3] 17.5% | [4] 25.9% | [5] 16.8% | [6] 17%

CCOC(=O)C(C)(/C=N/NS(=O)(=O)c1ccc(C)cc1)c1ccccc1 (stereo not drawn)
inactive: [1] 5.2% | [2] 10.7% | [3] 9.15% | [4] 5.7% | [5] 15.9% | [6] 14.3%

COc1cc2c(c(OC)c1OC)CCCC2=O
inactive: [1] 0.2% | [2] -10.4% | [3] -4.5% | [4] -130% | [5] -4.7% | [6] -4.9%

O=c1ccnc2ccc3n[nH][nH]c3c12
inactive: [1] -18.4% | [2] -20.2% | [3] -7.65% | [4] 3.55% | [5] -14.2% | [6] 1.1%

Cc1[nH]c(=S)[nH]c(=O)c1CCC(C)C
inactive: [1] 9.5% | [2] 14.8% | [3] 14.1% | [4] 52.1% | [5] 37.8% | [6] 6.5%

O=C(/N=C/c1c(O)c2ccccc2oc1=O)NC1CCCCC1
inactive: [1] -16.1% | [2] -9.2% | [3] -25.9% | [4] 0.65% | [5] -17.6% | [6] -5.8%

CN1C(=O)n2c(nc3ccccc32)C(N2CCOCC2)(N2CCOCC2)C1=O
inactive: [1] 44% | [2] 56.4% | [3] 62.9% | [4] 29.9% | [5] 31.4% | [6] 45.8%

CC(=O)c1c(C)[nH]c(-c2ccccc2)c1NS(=O)(=O)c1ccc(N)cc1
inactive: [1] -0.2% | [2] -3.45% | [3] 25.4% | [4] -13% | [5] 4% | [6] 8.95%

O=C1OC2C(Cl)C3CC1C2C3 (stereo not drawn)
inactive: [1] -12.2% | [2] -9.6% | [3] -22.3% | [4] -13.2% | [5] 4.65% | [6] -31.4%
